These results are taken from PubChem BioAssay (NCI).

Experiment [1] can be described thus: NCI Yeast Anticancer Drug Screen. Data for the rad50 strain (AID 155).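 Note: 0% = growth of vehicle-only cultures of the same strain.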 The note with it: S. cerevisiae rad50 strain growth inhibition, hits give high values. The essentials: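 Cells are treated with compound, grown, and their growth is then scored against vehicle-only cultures of the same repair-deficient yeast strain.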
Experiment [2] is described as follows: NCI Yeast Anticancer Drug Screen. Data for the sgs1 mgt1 strain (AID 161).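 Note: 0% = growth of cultures given vehicle only.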 The note with it: S. cerevisiae sgs1 mgt1 strain, hits give high values. In outline: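 Compounds are added to genetically altered yeast, and growth is compared with cultures given vehicle alone to give percent inhibition.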
Experiment [3] can be described thus: NCI Yeast Anticancer Drug Screen. Data for the cln2 rad14 strain (AID 165).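 Note: 0% = growth equal to vehicle treated cultures.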 To be noted: S. cerevisiae cln2 rad14 strain, hits give high values. In outline: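 Growth inhibition, relative to vehicle-treated controls, is the read-out. The test organism is a yeast strain with defined genetic alterations, cln2 rad14.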
Experiment [4] in a line: NCI Yeast Anticancer Drug Screen. Data for the bub3 strain (AID 167). To be noted: S. cerevisiae bub3 mutant strain, hits give high values. In outline: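 Part of a panel of yeast mutants defective in DNA damage repair or cell cycle regulation. Each strain is grown with compound, and inhibition is calculated relative to solvent-treated cultures.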
A short description of experiment [5]: NCI Yeast Anticancer Drug Screen. Data for the mlh1 rad18 strain (AID 175). The note with it: S. cerevisiae mlh1 rad18 strain growth inhibition, hits give high values. In outline:
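Cells of a genetically altered yeast strain, deficient in DNA damage repair, were treated with compound. Their growth was then compared with that of vehicle-treated cultures to give inhibition.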

Experiment [6] can be described thus: NCI Yeast Anticancer Drug Screen. Data for the mec2-1 strain (AID 157). The note with it: S. cerevisiae mec2-1 strain, hits give high values. The essentials:
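Growth inhibition is read against vehicle-treated controls after compound exposure of the mec2-1 yeast strain, which is defective in DNA damage repair or cell cycle control.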

The mark [7] stands for this setting: at 5.0 µM (retest, dose inferred, filed as 0.5).
[8] abbreviates: at 50.0 µM (retest, dose inferred, filed as 5.0).

Each structure is given as a SMILES string. This is part of a sample that, as a whole, favours compounds with a hit. Of some 79,000 tested, about 15% had one in any assay. Values without a mark were called inactive. The source made the active and inactive calls. Cut-off read from the data, not from the text of the source: active = growth inhibition above about 70%; inactive = the rest.

For `CC1(C)N=C(N)N=C(N)N1c1ccc(OCCCCNC(=O)Nc2ccc(S(=O)(=O)F)cc2)c(Cl)c1`, the growth inhibition is -3% in experiment [1] (setting [7]); 96% (active) in experiment [1] (setting [8]); 98.3% (active) in experiment [1] (at 50.0 µM); -1% in experiment [2] (setting [7]); 98% (active) in experiment [2] (setting [8]); 99.4% (active) in experiment [2] (at 50.0 µM). Also, the growth inhibition in experiment [3] (setting [7]) is -4%; in experiment [3] (setting [8]), 98% (active); in experiment [3] (at 50.0 µM) it was 97.3% (active); in experiment [4] (setting [7]), -3%; in experiment [4] (setting [8]), 98% (active); in experiment [4] (at 50.0 µM), 98.8% (active). In addition, the growth inhibition in experiment [5] (setting [7]) was -2%; in experiment [5] (setting [8]), 99% (active); in experiment [5] (at 50.0 µM), 99.1% (active).

Regarding `[C-]#[O+].[C-]#[O+].[CH3][Sn]([CH3])[c]1ccccc1.[Fe+5].[c-]1[c-][c-][cH-][c-]1`, the growth inhibition in experiment [1] (setting [7]) was 7%; in experiment [1] (setting [8]), 82% (active); in experiment [1] (at 50.0 µM), 95.3% (active); in experiment [2] (setting [7]), 9%; in experiment [2] (setting [8]) it was 88% (active); in experiment [2] (at 50.0 µM), 94.7% (active). Further, the growth inhibition was -8% in experiment [3] (setting [7]); 85% (active) in experiment [3] (setting [8]); 95.3% (active) in experiment [3] (at 50.0 µM); -7% in experiment [4] (setting [7]); 90% (active) in experiment [4] (setting [8]); 98% (active) in experiment [4] (at 50.0 µM). In addition, the figures for the growth inhibition in experiment [5] (setting [7]), in experiment [5] (setting [8]) and in experiment [5] (at 50.0 µM) were 7%, 90% (active) and 94% (active), respectively.

Consider `C/C(=N\NC(=S)N1CC2CCC(CC2)C1)c1nccs1`, for which the growth inhibition in experiment [1] (setting [7]) is 89% (active); in experiment [1] (setting [8]) it was 98% (active); in experiment [6] (setting [7]) it was 77% (active); in experiment [6] (setting [8]) it was 99% (active); in experiment [2] (setting [7]), 92% (active); in experiment [2] (setting [8]), 99% (active). The growth inhibition in experiment [2] (at 50.0 µM) was 87% (active); in experiment [3] (setting [7]), 86% (active); in experiment [3] (setting [8]) it was 98% (active); in experiment [3] (at 50.0 µM), 87.2% (active); in experiment [4] (setting [7]), 95% (active); in experiment [4] (setting [8]) it was 99% (active). For the same compound, the values for the growth inhibition in experiment [4] (at 50.0 µM), in experiment [5] (setting [7]) and in experiment [5] (setting [8]) were 86.5% (active), 95% (active) and 98% (active), respectively.

In the case of `CCC(=O)O.[Ag]`, the growth inhibition is 98% (active) in experiment [1] (setting [7]); 98% (active) in experiment [1] (setting [8]); 91.2% (active) in experiment [1] (at 50.0 µM); 99% (active) in experiment [2] (setting [7]); 98% (active) in experiment [2] (setting [8]); 91.6% (active) in experiment [2] (at 50.0 µM). Besides, the growth inhibition in experiment [3] (setting [7]) was 98% (active); in experiment [3] (setting [8]), 97% (active); in experiment [3] (at 50.0 µM), 90.3% (active); in experiment [4] (setting [7]), 99% (active); in experiment [4] (setting [8]) it was 97% (active); in experiment [4] (at 50.0 µM) it was 91% (active). Also, the growth inhibition in experiment [5] (setting [7]) is 99% (active); in experiment [5] (setting [8]), 97% (active); in experiment [5] (at 50.0 µM), 90.3% (active).

As to `O=[N+]([O-])c1cccc([N+](=O)[O-])c1Cl`, the growth inhibition was 58% in experiment [1] (setting [7]); 96% (active) in experiment [1] (setting [8]); 22% in experiment [6] (setting [7]); 96% (active) in experiment [6] (setting [8]); 13% in experiment [2] (setting [7]); 88% (active) in experiment [2] (setting [8]). Also, the growth inhibition in experiment [3] (setting [7]) is 8%; in experiment [3] (setting [8]) it was 12%; in experiment [4] (setting [7]) it was -12%; in experiment [4] (setting [8]), 33%; in experiment [5] (setting [7]), 7%; in experiment [5] (setting [8]), 46%.

Take `CC(Cc1ccc2c(c1)OCO2)NN` (stereo not drawn): the growth inhibition in experiment [1] (setting [7]) is -2%; in experiment [1] (setting [8]) it was 37%; in experiment [6] (setting [7]), -5%; in experiment [6] (setting [8]), 6%; in experiment [2] (setting [7]), -2%; in experiment [2] (setting [8]), 59%. The growth inhibition was -5% in experiment [3] (setting [7]); -8% in experiment [3] (setting [8]); 2% in experiment [4] (setting [7]); 34% in experiment [4] (setting [8]); -20% in experiment [5] (setting [7]); 16% in experiment [5] (setting [8]).

On to `COC1CC(C)C(OC)C2=CC(=O)C=C(NC(=O)/C(C)=C/C=C\C(C)C(OC(N)=O)/C(C)=C\C(C)C1OC)C2=O` (stereo not drawn), for which the growth inhibition in experiment [1] (setting [7]) is 93% (active); in experiment [1] (setting [8]), 98% (active); in experiment [1] (at 50.0 µM), 91.5% (active); in experiment [2] (setting [7]), 97% (active); in experiment [2] (setting [8]), 99% (active); in experiment [2] (at 50.0 µM), 92.5% (active). Besides, the growth inhibition in experiment [3] (setting [7]) is 89% (active); in experiment [3] (setting [8]), 97% (active); in experiment [3] (at 50.0 µM), 91.2% (active); in experiment [4] (setting [7]) it was 97% (active); in experiment [4] (setting [8]) it was 99% (active); in experiment [4] (at 50.0 µM), 91.1% (active). For the same compound, the growth inhibition in experiment [5] (setting [7]) was 97% (active); in experiment [5] (setting [8]), 98% (active); in experiment [5] (at 50.0 µM), 91.4% (active).

With `O=C(NCC1(O)N=C(c2ccc(F)cc2)c2ccsc2-n2cccc21)c1ccc(Cl)cc1Cl` (stereo not drawn), the growth inhibition in experiment [1] (setting [7]) is 6%; in experiment [1] (setting [8]), 63%; in experiment [1] (at 50.0 µM), 96.7% (active); in experiment [2] (setting [7]) it was -8%; in experiment [2] (setting [8]), 63%; in experiment [2] (at 50.0 µM) it was 97.2% (active). Moreover, the growth inhibition was 2% in experiment [3] (setting [7]); 79% (active) in experiment [3] (setting [8]); 93.8% (active) in experiment [3] (at 50.0 µM); 9% in experiment [4] (setting [7]); 66% in experiment [4] (setting [8]); 94.5% (active) in experiment [4] (at 50.0 µM). The growth inhibition in experiment [5] (setting [7]) was 6%; in experiment [5] (setting [8]) it was 77% (active); in experiment [5] (at 50.0 µM) it was 94.9% (active).

Take `C1CC[N-]CC1.C1CC[N-]CC1.N#C[S-].N#C[S-].[Cd]`: the growth inhibition in experiment [1] (setting [7]) is 33%; in experiment [1] (setting [8]) it was 86% (active); in experiment [6] (setting [7]), 18%; in experiment [6] (setting [8]), 69%; in experiment [2] (setting [7]), 15%; in experiment [2] (setting [8]), 81% (active). The growth inhibition in experiment [3] (setting [7]) is 11%; in experiment [3] (setting [8]), 57%; in experiment [4] (setting [7]) it was 10%; in experiment [4] (setting [8]), 73% (active); in experiment [5] (setting [7]), -4%; in experiment [5] (setting [8]), 66%.

As for `CC1CCN(C(CC(=O)c2ccccc2)C(=O)c2ccccc2)CC1` (stereo not drawn), the growth inhibition is 20% in experiment [1] (setting [7]); 99% (active) in experiment [1] (setting [8]); 7% in experiment [6] (setting [7]); 100% (active) in experiment [6] (setting [8]); 21% in experiment [2] (setting [7]); 99% (active) in experiment [2] (setting [8]). For the same compound, the growth inhibition is 9% in experiment [3] (setting [7]); 99% (active) in experiment [3] (setting [8]); 13% in experiment [4] (setting [7]); 100% (active) in experiment [4] (setting [8]); -2% in experiment [5] (setting [7]); 98% (active) in experiment [5] (setting [8]).

Take `CCOC(=O)/C(=C\c1ccc(C(F)(F)F)cc1)[Se]c1ccccc1`: the growth inhibition in experiment [1] (at 50.0 µM) is 26.6%; in experiment [6] (at 50.0 µM), -34.1%; in experiment [2] (at 50.0 µM), 9.35%; in experiment [3] (at 50.0 µM), 13.8%; in experiment [4] (at 50.0 µM), -2.5%.

`C[n+]1c(/C=C/c2ccc(O)c3ccccc23)[se]c2ccccc21`: the growth inhibition in experiment [1] (setting [7]) was -3%; in experiment [1] (setting [8]), 78% (active); in experiment [1] (at 50.0 µM), 84.8% (active); in experiment [2] (setting [7]) it was -24%; in experiment [2] (setting [8]) it was 76% (active); in experiment [2] (at 50.0 µM), 87.1% (active). Besides, the growth inhibition in experiment [3] (setting [7]) was -2%; in experiment [3] (setting [8]) it was 16%; in experiment [3] (at 50.0 µM), 41.2%; in experiment [4] (setting [7]), -5%; in experiment [4] (setting [8]), 20%; in experiment [4] (at 50.0 µM) it was 74.6% (active). For the same compound, the growth inhibition in experiment [5] (setting [7]) was 13%; in experiment [5] (setting [8]), 81% (active); in experiment [5] (at 50.0 µM), 78.9% (active).
